Here are results for 40 compounds from PubChem BioAssay (EPA / NIEHS).

The structures appear in SMILES notation. Calls of active or inactive are those of the source. How the source made its calls: active means hit-call score of the fitted dose curve at least 0.9, where 1 is the maximum; inactive means score below 0.9.

Read-out in this assay: Lipoprotein lipase (LPL), LPL (gene 4023)
Kind of assay: LTEA_HepaRG_LPL: Life Technologies and Expression Analysis (LTEA) Assay for Lipoprotein lipase (LPL) using HepaRG (AID 2283515). The following applies: mRNA level, 48 h; actives raise or lower the signal. Here is the method:
LTEA_HepaRG is a cell based, multiplexed-readout assay that uses HepaRG, a human liver cell line, with measurements taken at 48 hours after chemical dosing on a 96-well plate.LTEA_HepaRG_LPL is one of 102 assay component(s) measured in the LTEA HepaRG cell culture assay. It is a marker of Steatosis.Data from the assay component LTEA_HepaRG_LPL was analyzed into 1 endpoint. This assay endpoint, LTEA_HepaRG_LPL, was analyzed with bidirectional fitting relative to DMSO as the negative control and baseline of activity. Using a type of inducible reporter, measures of mRNA induction for gain or loss-of-signal activity can be used to understand regulation of transcription factor activity. To generalize the intended target to other relatable targets, this assay endpoint is annotated to the esterase intended target family, where the subfamily is lipase.
A total of 1060 chemcials from the ToxCast library were tested in eight-point concentration-response experiments. Cell culture and cytotoxicity assays were conducted at Thermo Fisher Scientific's Custom Services facility (Madison, WI). A single lot of human HepaRG cells (Thermo Fisher Scientific, Frederick, MD) was used for the cell culture experiments. 96-well format collagen type I coated plates of human HepaRG cells were prepared using established methods. Briefly, cryopreserved HepaRG cells were thawed, plated at a density of approximately 100,000 cells/well in HepaRG Thaw, Plate, and General Purpose media (HPRG770, Thermo Fisher Scientific), and incubated for 48 hours. 0.5% DMSO was selected as vehicle control to balance the requisite need of DMSO in HepaRG cultures to maintain differentiation (for example, baseline metabolism, proportions of hepatocytes vs. cholangiocytes), while enabling further hepatic receptor pathway activation (for example, PXR and CAR) in response to chemical exposure. 48 hours after plating, the culture medium was replaced with HepaRG Serum-Free Incudtion Media. Cells were exposed to each test chemical in duplicate and maintained in CO2 incubators for another 48 hours. Chemical plates were thawed to room temperature and 200x concentrations of treatment groups were prepared. 8-point conentration-reponse curves were made with the highest exposure at 100 uM, followed by half-log dilutions, all in 0.5% DMSO. Each test plate contained variouse controls, induction positive controls (1mM phenobarbital), cytotoxicity positive controls ([…] aflatoxin B1), vehicle controls (0.5% DMSO), and total lysis controls (0.5% DMSO). Cell morphology images were taken using an Essen IncuCyte FLR automated microscope, with six 96-well plates imaged in about 24 minutes. Images were captured and exported and JPEG files. Spent culture media was transfered to black-well plates for the LDH assay, and remaining media was sorted at -80 C for later use. Cells were treated with RLT buffer and frozen until shipped for gene expression analysis. Total RNA was isolated from the cell suspension in 75 uL of Buffer RLT (Qiagen, Germantown, MD 20874) by Quintiles/Expression Analysis (Durham, NC) using a custom isolation procedure. Total RNA from each plate well was transferred to a preamplification plate. Fluidigm's 96.96 Dynamic ArrayTM (Fluidigm, Amsterdam, the Netherlands) technology was used for gene expression analyses by quantitative reverse transcription polymerase chain reaction (qRT-PCR, performed by Quintiles/Expression Analysis, Durham, NC)89. Standard TaqManTM Assays (Applied Biosystems/ThermoFisher Scientific, Foster City, CA) were used to assess the expression of 93 genes selected based on their selectivity and sensitivity to important hepatic receptors known to be modulated by environmental chemicals; importance in human hepatocyte functionality; and hepatotoxicity. […]
As for `CCCCCOC(=O)c1ccccc1C(=O)OCCCCC`, the outcome was inactive.
`ClCCOCCCl`: the outcome was inactive.
Regarding `CN(C)c1ccc(C(=O)c2ccc(N(C)C)cc2)cc1`, the outcome was inactive.
`Oc1ccccc1Cl`: the result was inactive.
For `N#CC(Br)Br`, the call was inactive.
With `Cc1ccc(N)c(N)c1`, the compound was classed as inactive.
What is called AC50 is the midpoint of the concentration-response curve, whichever way the signal moves. Turning to `O=C(Oc1ccc(Br)cc1)N1CCN2CCC1CC2`, the AC50 is 74.4 µM (active).
`Cc1ccc(N)cc1`: the compound was classed as inactive.
Regarding `OCCOCCO`, the compound was called inactive.
Take `CCNS(=O)(=O)C(F)(F)C(F)(F)C(F)(F)C(F)(F)C(F)(F)C(F)(F)C(F)(F)C(F)(F)F`: the result was inactive.
On the same count and under the same terms, the same measure for `O=C(Nc1ccccc1)c1ccccc1I`: “inactive”; for `CC(C)(OOC(C)(C)c1ccccc1)c1ccccc1`: “inactive”.
As for `O=C1CCCO1`, the AC50 is 50 µM (active).
Consider `C[N+](C)(C)CC1CO1` (stereo not given), for which the call was inactive.
The same measure, in the same setting: the same measure for `[As]#[In]`: “inactive”.
The same measure, in the same setting: the same measure for `CCN(CC)CCO`: “inactive”.
The same measure, in the same setting: to `c1ccc(C2CO2)cc1` (stereo not given) belongs “inactive”.
As for `CCOC(=O)[C@]1(c2ccccc2)Oc2ccccc2[C@@H]1N`, the AC50 was 50 µM (active).
Turning to `CCCCOC(=O)c1ccccc1C(=O)OCc1ccccc1`, the call was inactive.
On the same count and under the same terms, to `N#CC(Br)(Br)C(N)=O` belongs “inactive”; to `ClC1=C(Cl)[C@]2(Cl)[C@H]3[C@H]([C@@H]4C=C[C@H]3C4)[C@@]1(Cl)C2(Cl)Cl`, “inactive”.
In the case of `O=C(N[C@H](c1ccccc1)[C@@H]1CN2CCC1CC2)c1c(Cl)ccc(C(F)(F)F)c1Cl`, the AC50 was 11.1 µM (active).
For `CCC[CH2][Sn]([Cl])([CH2]CCC)[CH2]CCC`, the outcome was inactive.
The same measure, in the same setting: the same measure for `CNC(=O)Oc1cccc2c1OC(C)(C)C2`: “inactive”.
With `c1ccc(N=Nc2ccccc2)cc1`, the result was inactive.
As to `ClC1=C(Cl)C2(Cl)C3C(Cl)C=CC3C1(Cl)C2(Cl)Cl` (stereo not given), the compound was classed as inactive.
For `CC(C)(C)OOC(=O)c1ccccc1`, the outcome was inactive.
With `C[C@]12C=CC3=C4CCC(=O)C=C4CC[C@H]3[C@@H]1CC[C@@H]2O`, the outcome was inactive.
Turning to `OCCCl`, the result was inactive.
Consider `CCN(CC)N=O`, for which the result was inactive.
Same read-out and setting: the same measure for `c1ccc2c(c1)oc1ccccc12`: “inactive”; for `C=CCc1ccc2c(c1)OCO2`: “inactive”.
For `COC(=O)Nc1nc2ccccc2[nH]1`, the compound was called inactive.
Still for that read-out and setting: the same measure for `CCCCCCCCn1sccc1=O`: “inactive”; for `CCC12COCN1COC2`: “inactive”; for `[O-][Cl+]O`: “inactive”.
Consider `CC(C)(C)C(O)(CCc1ccc(Cl)cc1)Cn1cncn1` (stereo not given), for which the AC50 is 74.4 µM (active).
Regarding `CS(=O)(=O)NC(=O)c1cc(Oc2ccc(C(F)(F)F)cc2Cl)ccc1[N+](=O)[O-]`, the compound was classed as inactive.
The same measure, in the same setting: the same measure for `CC(C)(C)OOC(C)(C)CCC(C)(C)OOC(C)(C)C`: “inactive”; for `Clc1ccccc1Cl`: “inactive”.
